Sfp inh: Sfp phosphopantetheinyl transferase inhibition; Q9F4F7; hit rate 3.5% among 310,000; Potency, µM, usual class: inhibitors; Biochemical Sfp PPTase activity, qHTS; AID 1490;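 also: the enzyme is Sfp with the accession as filed and its product quenches rhodamine fluorescence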
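Step 1, compound plus 15 nM Sfp-PPTase, 15 min, room temperature. Step 2, add rhodamine-CoA (5 uM) and BHQ-2-YbbR (12.5 uM). Step 3, read 525/598 nm fluorescence at 0 and 30 min.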
RORgamma inh: blocks mouse ROR gamma transcriptional activity; Potency, µM (titrated, usually from 53.6 µM), most hits filed as inhibitors; P51450; Drosophila S2 Gal4-RORgamma UAS-luciferase reporter, 20 h; AID 2551; hit rate 5.4% among 310,000; also: nearly all actives have a fitted effect of over 60% in size
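Luminescence from a UAS-regulated Photinus luciferase reporter in stably transfected Drosophila Schneider cells is measured; decreased signal marks ROR gamma inhibition. Fusion expression is induced by 700 uM copper sulfate for 20 hr.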
PLK1 PBD inh: PLK1 (human) polo-box domain binding inhibition; P53350; Plk1 PBD binding of FITC phosphopeptide, fluorescence polarization; Potency, µM, actives largely listed as inhibitors; hit rate 2.8% among 360,000; also: series mostly up to about 57 µM; nearly all actives have a fitted effect of over 65% in size
Target sequence (P53350 whole entry, looked up, the tested form may be a part): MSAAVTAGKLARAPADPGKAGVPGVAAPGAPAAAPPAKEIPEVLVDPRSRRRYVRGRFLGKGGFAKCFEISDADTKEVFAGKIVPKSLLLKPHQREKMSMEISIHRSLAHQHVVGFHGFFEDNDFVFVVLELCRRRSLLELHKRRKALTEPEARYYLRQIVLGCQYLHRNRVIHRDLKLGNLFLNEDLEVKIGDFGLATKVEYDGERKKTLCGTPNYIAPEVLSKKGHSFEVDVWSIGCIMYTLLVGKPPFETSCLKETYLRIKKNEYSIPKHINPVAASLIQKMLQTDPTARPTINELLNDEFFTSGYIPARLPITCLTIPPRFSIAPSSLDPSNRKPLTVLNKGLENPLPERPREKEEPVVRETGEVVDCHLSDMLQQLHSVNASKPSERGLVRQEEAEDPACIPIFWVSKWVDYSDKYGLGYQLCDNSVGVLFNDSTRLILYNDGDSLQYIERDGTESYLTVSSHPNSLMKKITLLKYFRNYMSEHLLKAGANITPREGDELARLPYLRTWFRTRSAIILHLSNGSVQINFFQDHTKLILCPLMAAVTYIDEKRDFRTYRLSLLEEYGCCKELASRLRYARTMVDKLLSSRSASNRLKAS
Gal4-VP16 FLuc: inhibits Gal4-VP16 luciferase reporter, ROR gamma counter-screen; Drosophila S2 Gal4-VP16 UAS-luciferase, luminescence, 20 h; Potency, µM (series often up to 53.6 µM), hits mostly inhibitors; hit rate 3.5% among 310,000; AID 2546;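 also: Gal4-VP16 expression switched on by copper sulfate through the metallothionein promoter; nearly all actives have a fitted effect of over 50% in size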
ALDH1A1 inh: inhibitors of human aldehyde dehydrogenase 1A1; P00352; AID 1030; hit rate 7.3% among 220,000; Potency, µM (titrated, usually from 75.3 µM), usual class: inhibitors; Purified ALDH1A1, NADH fluorescence, propionaldehyde substrate; active = well fitted inhibition curve with a large enough effect, not every such curve was filed as active; inconclusive = small, poorly fitted or top-dose-only effect, or another doubt; inactive = no such curve, though single readings can be large or run the other way
TbPYK inh: Trypanosoma brucei pyruvate kinase inhibition, cherry-pick confirmation; shares compounds with PLK1 PBD inh; recombinant TbPYK, Kinase-Glo ATP luminescence; Potency, µM (series often up to 76.9 µM), actives largely listed as inhibitors; hit rate 67% among 890; also: nearly all actives have a fitted effect of over 70% in size
TbPYK ADP-Glo: TbPYK inhibition, orthogonal confirmation; hit rate 62% among 890; recombinant TbPYK, ADP-Glo luminescence, 60 min; shares compounds with PLK1 PBD inh; Potency, µM (titrated, usually from 76.9 µM), usual class: inhibitors; also: nearly all actives have a fitted effect of over 75% in size
Large screens that a line does not name were inactive (follow-up assays come after a bar, where shown). Most compounds without a hit are left out; they make up all but 12% or so of the library. Unless noted, calls follow the shape of the dose curve; as a rule, active = well fitted curve in the direction sought with a large enough effect; inconclusive = small, poorly fitted or top-dose-only effect, or another doubt; inactive = no such curve, though single readings can be large; an effect the other way counts as inactive or inconclusive.

CC(=O)N/N=C/C1=CCC2CC1C2(C)C (stereo not given)	none
CCOC(=O)CCc1c(C)c2ccc(OCc3cc([N+](=O)[O-])ccc3OC)c(C)c2oc1=O	none (no result: PLK1 PBD inh)
COc1ccc(OC)c(NC2c3ccccc3C(=O)N2Cc2ccc3c(c2)OCO3)c1 (stereo not given)	none | TbPYK inh inconclusive | TbPYK ADP-Glo 35µM
O=c1c2ccccc2nc(SCc2cccc(F)c2)n1Cc1ccco1	RORgamma inh inconclusive, ALDH1A1 inh inconclusive
C[C@@H]1Nc2ccc(Cl)cc2S(=O)(=O)N1	ALDH1A1 inh inconclusive (no result: PLK1 PBD inh)
Cc1cc(=O)oc2c(OS(C)(=O)=O)c(OS(C)(=O)=O)ccc12	none (no result: Sfp inh, RORgamma inh, PLK1 PBD inh, Gal4-VP16 FLuc)
CC(C)NC(=O)CN1CCN(C(c2cc3ccccc3o2)c2nnnn2C(C)(C)C)CC1 (stereo not given)	none (no result: Sfp inh, RORgamma inh, Gal4-VP16 FLuc, ALDH1A1 inh)
O=C(COc1cccc(C(F)(F)F)c1)N1CCN(c2ccc(O)cc2)CC1	Sfp inh 28µM, ALDH1A1 inh inconclusive | TbPYK inh 8.9µM | TbPYK ADP-Glo inconclusive
Cn1c(SCC(=O)NC2CCCCC2)nnc1-c1cccc(N)c1	none | TbPYK inh inconclusive | TbPYK ADP-Glo inconclusive
COC(=O)C1=C[C@@H](C(=O)OC)C2C3=C(C(=O)[C@]2(C)NC(=O)c2ccccc2)[C@H](C)n2c(=O)n(C)c(=O)n2[C@@H]3C1 (stereo not given in full)	none (no result: PLK1 PBD inh, ALDH1A1 inh)
Oc1ccc(C[C@H]2CNC(=S)N2C[C@H]2CCCN2C[C@H](Cc2ccccc2)N2C[C@H](Cc3ccc(O)cc3)N(CCc3ccccc3)C2=S)cc1	none (no result: Sfp inh, RORgamma inh, Gal4-VP16 FLuc, ALDH1A1 inh)
Cc1cc(C)c(S(=O)(=O)N(CC(=O)O)CC(=O)O)c(C)c1	none
Cn1c(=O)c2c(nc(SCC(=O)O)n2Cc2cc3c(cc2Cl)OCO3)n(C)c1=O	Sfp inh 56µM, ALDH1A1 inh 35µM | TbPYK inh 2µM | TbPYK ADP-Glo 4µM
C=C1C(=O)C23CCC4C(C)(C(=O)OC)CCCC4(C)C2CCC1(O)C3 (stereo not given)	PLK1 PBD inh inconclusive (no result: Sfp inh, RORgamma inh, Gal4-VP16 FLuc, ALDH1A1 inh) | TbPYK inh 10µM | TbPYK ADP-Glo 14µM
CSC1CCCCC1(O)CSc1nc2c(cc1C#N)CCCC2 (stereo not given)	Sfp inh 50.1µM, PLK1 PBD inh 26.7µM, ALDH1A1 inh 7.94µM (no result: Gal4-VP16 FLuc) | TbPYK inh 7.94µM | TbPYK ADP-Glo 8.91µM
O=C1C=C(c2ccccc2)C(=O)N1Nc1ccccc1	Sfp inh 10µM, RORgamma inh 4.5µM, PLK1 PBD inh 8.4µM, Gal4-VP16 FLuc 5µM, ALDH1A1 inh 22µM | TbPYK inh 16µM | TbPYK ADP-Glo 25µM
COC(=O)c1ccc2nc(-c3ccco3)c(Cc3ccccc3)n2c1	PLK1 PBD inh inconclusive (no result: Sfp inh, RORgamma inh, Gal4-VP16 FLuc, ALDH1A1 inh) | TbPYK inh 12.6µM | TbPYK ADP-Glo 14.1µM
CCC(=O)N(CC)C1=C(O)c2ccccc2C(=O)C1=O	Sfp inh 11.2µM, RORgamma inh inconclusive, PLK1 PBD inh 23.8µM, Gal4-VP16 FLuc inconclusive, ALDH1A1 inh 22.4µM | TbPYK inh inactive | TbPYK ADP-Glo 25.1µM
Cc1cccc(NC(=S)N2N=CCC2c2ccccc2)c1 (stereo not given)	Gal4-VP16 FLuc inconclusive, ALDH1A1 inh inconclusive
COC(=O)c1nnc(C(=O)N(C)Cc2ccccc2)c2[nH]c3ccccc3c12	ALDH1A1 inh inconclusive (no result: PLK1 PBD inh)
Cc1ccc(C(=O)C(C)CN2CCCCC2)cc1 (stereo not given)	none (no result: PLK1 PBD inh)
Cc1cccc(C)c1NC(=O)C1C(c2ccc3c(c2)OCO3)=Nc2ccccc2N1C(=O)c1ccccn1 (stereo not given)	none (no result: Sfp inh, RORgamma inh, Gal4-VP16 FLuc, ALDH1A1 inh)
C[C@@H]1C[C@H](C)CN(S(=O)(=O)c2cc(Cl)c(Oc3ccc([N+](=O)[O-])cc3Cl)c(Cl)c2)C1	none (no result: Sfp inh, RORgamma inh, PLK1 PBD inh, Gal4-VP16 FLuc)
CC1(c2ccccc2)NC(=O)N(CC(=O)Nc2ccc(N3CCOCC3)cc2)C1=O (stereo not given)	none (no result: Sfp inh, RORgamma inh, Gal4-VP16 FLuc, ALDH1A1 inh)
C=Cc1ccc(C(=O)N2CCCC(Nc3ccc4c(c3)OCCO4)C2)cc1 (stereo not given)	none (no result: RORgamma inh, Gal4-VP16 FLuc, ALDH1A1 inh) | TbPYK inh inconclusive | TbPYK ADP-Glo inconclusive
COc1cccc(/C=C2\C(=O)C(=O)c3ccccc32)c1	PLK1 PBD inh 0.79µM, ALDH1A1 inh inconclusive | TbPYK inh 32µM | TbPYK ADP-Glo inconclusive
CCSc1nc2c([nH]1)c(=O)n(C)c(=S)n2C	PLK1 PBD inh 3.36µM (no result: Sfp inh, RORgamma inh, Gal4-VP16 FLuc, ALDH1A1 inh) | TbPYK inh 5.01µM | TbPYK ADP-Glo 10µM
Cc1cccc(C(=O)Oc2csc(=S)n2C(=O)c2cccc(C)c2)c1	Sfp inh 44.7µM, RORgamma inh inconclusive, PLK1 PBD inh 4.74µM, ALDH1A1 inh 8.91µM | TbPYK inh 1.26µM | TbPYK ADP-Glo 2.51µM
